This is a sample that favours compounds with a hit; in the whole collection about 6.9% have one here.
Mdm2-MdmX inh: human Mdm2/MdmX binding inhibition; O15151+Q00987; SaOS-2 split-luciferase Mdm2/MdmX complementation, luminescence; inhibition, % at 8 µM; actives 3% (n = 330,000);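 active = inhibition of at least 50% at 8 µM in the primary screen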
Target sequence (O15151 whole entry, looked up): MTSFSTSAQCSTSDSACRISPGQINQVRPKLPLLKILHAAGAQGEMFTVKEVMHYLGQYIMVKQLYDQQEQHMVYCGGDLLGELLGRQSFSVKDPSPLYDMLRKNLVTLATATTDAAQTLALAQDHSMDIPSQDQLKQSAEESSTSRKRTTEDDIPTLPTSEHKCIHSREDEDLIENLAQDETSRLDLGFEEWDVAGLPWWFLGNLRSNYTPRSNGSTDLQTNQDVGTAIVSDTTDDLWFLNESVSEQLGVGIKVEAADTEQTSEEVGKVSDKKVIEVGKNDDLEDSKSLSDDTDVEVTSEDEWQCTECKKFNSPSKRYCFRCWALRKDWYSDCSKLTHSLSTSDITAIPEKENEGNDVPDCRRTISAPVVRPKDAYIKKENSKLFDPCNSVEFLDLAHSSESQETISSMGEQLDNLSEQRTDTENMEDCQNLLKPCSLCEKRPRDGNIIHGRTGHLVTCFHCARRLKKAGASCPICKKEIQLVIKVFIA
Target sequence (Q00987 whole entry, looked up): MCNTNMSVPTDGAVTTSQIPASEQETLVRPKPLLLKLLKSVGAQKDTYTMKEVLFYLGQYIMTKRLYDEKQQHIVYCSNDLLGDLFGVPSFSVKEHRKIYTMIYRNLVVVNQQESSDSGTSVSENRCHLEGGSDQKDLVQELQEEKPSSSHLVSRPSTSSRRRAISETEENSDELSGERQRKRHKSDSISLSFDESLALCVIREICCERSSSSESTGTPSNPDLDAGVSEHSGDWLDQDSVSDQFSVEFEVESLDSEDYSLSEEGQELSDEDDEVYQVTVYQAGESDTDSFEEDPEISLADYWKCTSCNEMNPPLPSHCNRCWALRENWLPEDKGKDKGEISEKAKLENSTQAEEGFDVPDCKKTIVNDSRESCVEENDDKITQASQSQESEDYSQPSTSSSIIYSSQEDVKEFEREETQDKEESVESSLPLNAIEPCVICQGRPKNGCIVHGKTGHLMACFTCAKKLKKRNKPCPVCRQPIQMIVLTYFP
MPTP block: blocks calcium-induced mitochondrial swelling. actives 1.4% (n = 360,000). isolated mouse mitochondria, Ca2+ swelling absorbance, 30 min. inhibition, % at 10 µM. AID 602449;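 active = inhibition of 50% or more, scaled per plate between neutral and stimulator controls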
Beta cell apopt: blocks beta cell apoptosis; INS-1E cytokine-induced death, ATP luminescence, 48 h; percent of positive-control rescue, neutral wells zero; protection from apoptosis, % (test concentration not listed); actives 0.8% (n = 300,000);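 active = Every replicate reaches about 75%, or at least half do and their mean reaches it too, limit read from the data; inconclusive = At least half of replicates reach the limit but their mean does not; inactive = Under half of replicates reach the limit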;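 note: higher means more ATP so stronger rescue from cytokine killing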
GRIN3A LBD mod: NR3A (human) ligand-binding domain modulation; NR3A LBD differential scanning fluorimetry, Tm shift; 0% = protein alone, 100% = glycine-bound protein; Tm shift relative to glycine control, % at 25 µM; actives 2.5% (n = 340,000);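 active = melting temperature shift of at least 10% of the positive control shift, at one fixed dose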
CSC inhib: cancer stem cell inhibition; cancer stem cell-like cells viability, luminescence; inhibition, % at 7.5 µM; actives 1.1% (n = 300,000); AID 2717; in the data active = inhibition above about 75%; inconclusive = no clear call, values can overlap the other calls; tested in HMLE shEcad cells
SKKanGAS inh: SKKanGAS growth inhibition; S. pyogenes SKKanGAS, kanamycin growth, BacTiter-Glo, 6 h; inhibition, % at 7.5 µM; actives 1.3% (n = 300,000); AID 1662;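 active = mean replicate score, as percent of positive control median, at least 50; inconclusive = mean below 50 but one replicate at or above 50; inactive = mean and every replicate below 50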;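 note: strain carries kanamycin resistance gene driven by streptokinase promoter and grows in 40 µg/ml kanamycin; loss of luminescence reflects streptokinase promoter inhibition or plain growth inhibition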
Mdm2 MdmX conf: human Mdm2/MdmX binding inhibition, confirmed | shares compounds with Mdm2-MdmX inh | luminescent assay | inhibition, % at 8 µM | actives 55% (n = 10,000) | AID 489028; in the data active = inhibition above about 40%
Full FLuc ctr: inhibits full-length luciferase, flagging false Mdm2/MdmX hits; inhibition, % at 8 µM; shares compounds with Mdm2-MdmX inh; AID 504607; SaOS-2 full-length luciferase counterscreen, luminescence; actives 77% (n = 6,200);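 active = mean inhibition at 8 µM reaching about 37%, which flags the compound as non-specific, limit read from the data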;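 note: p53-null SaOS-2 cells with luciferase driven by a doxycycline-inducible promoter; compound on cells about two nights before reading with doxycycline added after day one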
Large screens that a line does not name were inactive (follow-up assays come after a bar, where shown).

CCCCn1c(SCC(=O)Nc2nnc(C(C)C)s2)nc2c1c(=O)n(C)c(=O)n2C	none
O=C(c1ccco1)N1CCN(Cc2cc(=O)c(OCc3c(F)cccc3Cl)co2)CC1	none
C/C=C/c1cc(CN2CCN(c3ccccc3)CC2)c(O)c(OC)c1	Mdm2-MdmX inh 82 | Mdm2 MdmX conf 45 | Full FLuc ctr 83
Oc1ccc(C[C@@H]2CNCCN2CC2(c3ccccc3)CC2)cc1	none
CC(=O)OC[C@]12CC[C@H]3[C@@](C)(CC[C@H]4C(C)(C)CCC[C@]34C)[C@@H]1C[C@H](C1=CC(=O)O[C@@H]1OC(C)=O)O2	Mdm2-MdmX inh 63, CSC inhib 132 (no result: MPTP block, GRIN3A LBD mod, SKKanGAS inh) | Mdm2 MdmX conf inactive
CN(C(=O)c1cccc(NC(=O)Cc2ccc(NC(=O)C3CCN(C(=O)CCc4ccccc4)CC3)cc2)c1)C1CCCCC1	none (no result: Mdm2-MdmX inh, Beta cell apopt, CSC inhib, SKKanGAS inh)
O=C1C=CC(=C(c2ccc(O)cc2)c2ccc(O)cc2)C=C1	Mdm2-MdmX inh 90.6 (no result: CSC inhib, SKKanGAS inh) | Mdm2 MdmX conf 70.2 | Full FLuc ctr 45.4
Cc1ccc(Nc2nc(N)nc(CCl)n2)cc1	Mdm2-MdmX inh 83 | Mdm2 MdmX conf 79 | Full FLuc ctr 59
O=C(Nc1ccccc1N1CCOCC1)c1cc(-c2ccco2)nc2ccccc12	Mdm2-MdmX inh 70 | Mdm2 MdmX conf 53 | Full FLuc ctr 68
Nc1nonc1-n1nnc(C(=O)N/N=C/c2cccc(Cl)c2)c1CN1CCCCCC1	none
CCCCCc1nc2c(c(=O)c3ccccc3n2C)c(=O)n1Cc1ccc(OC)cc1	Mdm2-MdmX inh 51 | Mdm2 MdmX conf inactive
CCC(=O)NC(c1ccc(OC)cc1)c1c(O)ccc2ccccc12 (centres undefined)	Mdm2-MdmX inh 63 | Mdm2 MdmX conf 62 | Full FLuc ctr 71
CCC(C)Sc1ccc(-c2nc3ccc(C)cn3c2NCc2ccccc2)cc1 (centres undefined)	none (no result: Beta cell apopt, CSC inhib, SKKanGAS inh)
Cc1ccc(NNC(=O)c2ccno2)cc1C	none
CC(C)c1ccc2c(c1)C(N1CCNCC1)Cc1ccc(F)cc1S2 (centres undefined)	Mdm2-MdmX inh 61.8, Beta cell apopt 116.3, CSC inhib 102.5 (no result: MPTP block) | Mdm2 MdmX conf inactive
Cc1cc(C)nc(SCC(=O)N/N=C/c2cccnc2)n1	none
O=S(=O)(NCc1ccccc1)c1ccc(-n2cccn2)cc1	none
Cc1ccc2nc(NC(=O)CSc3nc(=O)n(CCN(C)C)c4c3CCCC4)sc2c1	Mdm2-MdmX inh 65 | Mdm2 MdmX conf 49 | Full FLuc ctr 71
COc1ccc(NC(=O)O/N=C/c2ccncc2)cc1	none
O=C(O)c1ccc(-c2nn3c(=O)cc(N4CCNCC4)nc3s2)cc1	none (no result: Mdm2-MdmX inh, Beta cell apopt, GRIN3A LBD mod, CSC inhib, SKKanGAS inh)
O=C(Cn1cc(C(F)(F)F)ccc1=O)N/N=C/c1ccccc1	none
CN1CCN(c2ccc(Cl)cc2NC(=O)c2cc(=O)[nH]c3ccccc23)CC1	none (no result: SKKanGAS inh)
O=C(NCCc1ccc(Cl)cc1)C1CCC(CNc2nc(=S)[nH]c3ccccc23)CC1 (centres undefined)	Mdm2-MdmX inh 67 | Mdm2 MdmX conf inactive | Full FLuc ctr 61
Cc1ccc(OCC(O)Cn2c(=N)n(CCN3CCCCC3)c3ccccc32)cc1 (centres undefined)	Mdm2-MdmX inh 69 | Mdm2 MdmX conf 58 | Full FLuc ctr 47
CCOC(=O)C(CC)(CC)C(=O)/C=C/c1cccc(Br)c1	Mdm2-MdmX inh 97 | Mdm2 MdmX conf 66 | Full FLuc ctr inactive
Cc1[nH]c2ccccc2c1/C=N/Nc1cccc(C(=O)O)c1	none
c1ccc(Nc2nc(N3CCCCC3)nc(N3CCNCC3)n2)cc1	Mdm2-MdmX inh 62 | Mdm2 MdmX conf inactive
C=CC1CN(C(=O)OCC(Cl)(Cl)Cl)C2CC3c4ccc(OC)cc4NC3C3CC1C2CO3 (centres undefined)	Mdm2-MdmX inh 56.9 | Mdm2 MdmX conf inactive
CC[n+]1c(/C=C/c2ccc(OC)c(OC)c2)ccc2ccccc21	none
CC(=O)S[C@@H]1CC2=CC(=O)CC[C@]2(C)[C@H]2CC[C@@]3(C)[C@@H](CC[C@@]34CCC(=O)O4)[C@H]12	Mdm2-MdmX inh 56.5 | Mdm2 MdmX conf inactive
Cc1noc(C)c1C(=O)OCC(=O)Nc1ccccc1SCC#N	none (no result: SKKanGAS inh)
CCOc1ccc(Nc2nc(N)nc(CCl)n2)cc1	Mdm2-MdmX inh 98 | Mdm2 MdmX conf 98 | Full FLuc ctr 57
CC(C)c1ccccc1NC(=O)C1CCCN(C(=O)c2ccc(Cl)cc2)C1 (centres undefined)	none (no result: Beta cell apopt, CSC inhib, SKKanGAS inh)
COc1ccc(-c2csc(/C(C#N)=C/Nc3ccc4c(c3)OCCO4)n2)cc1	Mdm2-MdmX inh 52.0 | Mdm2 MdmX conf inactive
CCOc1ccccc1NC(=S)N1CCC(NC(=O)C(C)(C)C)CC1	none
COc1cc(OC)cc(C(=O)Nc2nc(CC(=O)NCc3ccc(F)cc3)cs2)c1	Mdm2-MdmX inh 69.9 | Mdm2 MdmX conf 64.6 | Full FLuc ctr 58.5
Cc1cc(Nc2ccccc2)nn1C(=O)c1ccc(Cl)cc1	none
CCN(Cc1ccc(OC)c(F)c1)C(=O)CCl	Mdm2-MdmX inh 89.0 | Mdm2 MdmX conf 63.1 | Full FLuc ctr inactive
COC(=O)CSc1ncnc2scc(-c3ccccc3)c12	none
CC(C)Cc1nnc(NC(=O)C2CCN(C(=O)c3ccc(F)cc3)CC2)s1	none
O=C1N/C(=N\N=C\c2cccs2)SC1Cc1ccc(Cl)cc1Cl (centres undefined)	Mdm2-MdmX inh 74 | Mdm2 MdmX conf 51 | Full FLuc ctr 70
CC1(COS(N)(=O)=O)CCCCC1	none
COc1ccc(CNC(=O)CCS(=O)(=O)c2ccc3c(c2)NC(=O)CS3)cc1	none
CCC1(C(=O)OC)NC(c2ccco2)C2C(=O)N(c3ccc(C)cc3)C(=O)C21 (centres undefined)	none
Cc1cc(N2CCOCC2)ccc1/C=C1\NC(=O)N(Cc2ccccc2F)C1=O	Mdm2-MdmX inh 71.1 | Mdm2 MdmX conf inactive
COc1cccc(/C=C2\SC(=S)N(CCC(=O)N3CCCCC3CCO)C2=O)c1 (centres undefined)	Mdm2-MdmX inh 77 | Mdm2 MdmX conf 45 | Full FLuc ctr 40
